KCNQ2 enhance: KCNQ2 (rat) channel potentiation; O88943; CHO-K1 KCNQ2, FluxOR thallium flux fluorescence; stronger effect = higher value; B-score at 10 µM; 310,000 tested, 0.54% active;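 active = fluorescence ratio B-score at least 3 SD of library B-scores, with initial fluorescence B-score within 3 of them, cut at about 5.3 in these data; same plate scores as AID 2156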;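 note: B-score of peak minus minimum over baseline fluorescence ratio after K+ and Tl+ stimulus; positive B-score means potentiation of KCNQ2 with more thallium influx and brighter signal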
KCNQ2 block: blocks the rat KCNQ2 potassium channel; B-score at 10 µM; AID 2156; 310,000 tested, 1.1% active; CHO-K1 KCNQ2, FluxOR thallium flux, 20 min; stronger effect = lower value; O88943;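 active = fluorescence ratio B-score at most minus 3 library SDs, with starting brightness B-score within 2 library SDs, cut at about -5.5 in these data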
* hit, by the source's call; i = inactive; nt = no result given. An excerpt weighted towards active compounds, which were near 1.6% of everything screened.

SMILES	KCNQ2 enhance	KCNQ2 block
Cc1cccc(/C=N/NC(=O)c2cc(Br)ccc2OCc2ccccc2)n1	-5.9	-5.9*
CC(C)C[C@H]1COCCS(=O)(=O)N1Cc1cccc(F)c1	1.2	i
Cc1cc(F)ccc1S(=O)(=O)N1CCCOC1CNC(=O)C(=O)NCc1cccnc1 (configuration not stated)	nt	i
COc1cccc(CNC(=O)Cc2ccc(OC)c(S(=O)(=O)N3CCOCC3)c2)c1	1.1	i
CCc1ccc(NC(=O)NCc2cccnc2)cc1	0.05	i
Cc1ccc(NS(=O)(=O)c2ccc(-c3cnc(C4CC4)o3)cc2)c(C)c1	-5.7	-5.7*
CN(C(=O)COC(=O)c1sc2ccccc2c1Cl)C1CCCCC1	nt	i
CC(C)(C)c1ccc(S(=O)(=O)/N=C2\C=C(NS(=O)(=O)c3ccccc3)C(=O)c3ccccc32)cc1	-6.1	-6.1*
Cc1cc(NC(=O)CCC(=O)N(Cc2ccc(F)cc2)C(C(=O)NC2CCCC2)c2ccco2)no1 (configuration not stated)	0.01	i
COc1ccc(CN(C)CC2CCCN(CCc3ccc(F)cc3)C2)c(OC)c1OC (configuration not stated)	nt	i
C=CCn1c(SCc2csc(C)n2)nc2sc3c(c2c1=O)CCC(C)C3 (configuration not stated)	nt	i
CCN1CCN(C(c2cccs2)C(C)NC(=S)NC2CCCCC2)CC1 (configuration not stated)	nt	i
CC(C)Cc1csc(NC(=O)c2ccc(Cl)cc2)c1C(=O)O	5.6*	i
O=C(CCc1ccccc1)NC(=S)Nc1cc(C(F)(F)F)ccc1N1CCOCC1	-6.2	-6.2*
CCOC(=O)c1c(NC(=O)CN2CCCc3ccccc32)sc(C)c1C	nt	i
COc1cc(C(=O)N2CCN(C(=O)c3cc(-c4ccc(Br)cc4)n[nH]3)CC2)cc(OC)c1OC	nt	i
CC(C)c1nc(SCC(=O)N2CCCC2)c2c(=O)n(C)c(=O)n(C)c2n1	3.8	i
COc1ccc(NC(=O)COC(=O)CC23CC4CC(CC(C4)C2)C3)c([N+](=O)[O-])c1	-6.1	-6.1*
COc1ccc2nc(/N=C/c3c(C)[nH]n(-c4ccc(C)cc4C)c3=O)sc2c1	20*	i
CN(CC(=O)Nc1ccccc1Cl)C(=O)COC(=O)c1ccccc1[N+](=O)[O-]	0.49	i
Cc1occc1C(=O)NC(C)CCc1ccccc1 (configuration not stated)	0.55	i
COc1ccc(CC(=O)Nn2c(-c3ccccc3)nc3ccccc3c2=O)cc1	9.9*	i
COCCn1c(SC(C)C(=O)Nc2ccc(Cl)cn2)nnc1-c1ccncc1 (configuration not stated)	1.1	i
O=C(Nc1nc2c(F)cccc2s1)c1ccco1	0.45	i
Cc1ccc(NCC(=O)N/N=C/c2c[nH]c3ccccc23)cc1	nt	i
SMILES	KCNQ2 enhance	KCNQ2 block
CN(C)c1ccc(C(C(=O)NC2CCCCC2)N(Cc2ccco2)C(=O)c2snc(C(N)=O)c2N)cc1 (configuration not stated)	nt	i
Cc1ccc(-c2c(C#N)c(N)nc3c2CCCCC3)o1	0.57	i
N#C/C(=C\c1ccc(OCC(N)=O)cc1)S(=O)(=O)c1ccccc1	0.04	i
Cc1ccc(S(=O)(=O)CCC(=O)N2CCN(c3ccc(Cl)cc3)CC2)cc1	nt	i
CCOC(=O)N1CCN(Cc2cc(Cl)c3cccnc3c2O)CC1	15*	i
COc1cccc(Cl)c1NC(=O)N1CCc2c([nH]c3ccccc23)C1C(F)(F)F (configuration not stated)	0.3	i
CN(C)C=NC(=O)c1cn(-c2ccc(F)cc2)c(=O)c2ccccc12	0.82	i
Cc1ccc2[nH]c(=O)c3cc(C(=O)N(CCCOC(C)C)Cc4ccco4)sc3c2c1	nt	i
Cc1ccc(S(=O)(=O)N2CCOC23CCN(C(=O)C(=O)NCc2ccccc2)CC3)cc1	nt	i
COc1cccc(-n2c(CN3CCN(c4ccc(C)cc4)C(C)C3)nc3ccc([N+](=O)[O-])cc3c2=O)c1 (configuration not stated)	nt	i
Cc1ccc(SC[C@H](c2ccccc2)N2CCN(CCc3ccccc3)CCC2=O)cc1	-6.1	-6.1*
CSc1ccc(S(=O)(=O)NCc2ccccc2C)cc1	-6.1	-6.1*
CCN(CC1CCCN(CCc2cccc(F)c2)C1)C(=O)c1cc2ccccc2o1 (configuration not stated)	nt	i
CCOc1ccc(S(=O)(=O)NN=C2CCN(C(C)=O)CC2)cc1	nt	i
COc1ccc(C(=O)CCc2ccccc2)c(O)c1	nt	i
COc1cc2c(cc1OC)C(C)N(C(=O)c1cccs1)CC2 (configuration not stated)	nt	i
Cn1nccc1C(=O)N1CCC(Cc2ccccc2)CC1	nt	i
CC(NCC(O)COCCC12CC3CC(CC(C3)C1)C2)c1ccccc1 (configuration not stated)	-7.7	-7.7*
C=CCn1c(SCC(=O)N2CCOCC2)nc2sc3c(c2c1=O)CCCC3	2.5	i
O=C(CSc1nc(C2CC2)nc2ccccc12)N1c2ccccc2Sc2ccccc21	-6.1	-6.1*
CC1CCCC(NCC(=O)Nc2ccc(C(N)=O)cc2)C1C (configuration not stated)	0.29	i
CC(C)CNC(=O)c1oc2ccccc2c1COc1ccccc1	-6.4	-6.4*
CCCOc1ccc(-c2nc(N3CCN(CC)CC3)c3ccccc3n2)cc1	nt	i
Cc1cnc(NC(=O)Nc2ccc(OCc3ccccc3)cc2)c(Br)c1	0.25	i
CCC1(CC)C(=O)C2=C3C1[C@H](C(=O)OC)CC(C(=O)OC)C[C@H]3n1c(=O)n(C)c(=O)n1[C@H]2C (some centres not stated)	-7.5	-7.5*
SMILES	KCNQ2 enhance	KCNQ2 block
CC(C)CN(Cc1cc(=O)oc2cc(-c3ccccc3)c(O)cc12)CC(C)C	-7.5	-7.5*
COc1ccc(CCNC(=O)CSc2ccccn2)cc1OC	0.58	i
CC(C)(C)NC(=O)CN(CCc1ccccc1)C(=O)c1csnn1	0.19	i
Nc1ccccc1S(=O)(=O)NCCCCc1ccccc1	0.3	i
COc1ccc(-c2cn(-c3ccc(OC)cc3)c3[n+]2-c2ccccc2CC3)cc1	nt	i
Cc1ccc(-c2nc(NC(=O)CSc3cc(C)c4ccccc4n3)ns2)cc1	nt	i
CCCNC(=O)CC1C(=O)N(Cc2ccccc2)C(C)c2nc3ccccc3n21 (configuration not stated)	nt	i
COc1ccc(N(CC(=O)NN=C2CCN(C)CC2)S(=O)(=O)c2ccc(NC(C)=O)cc2)cc1	nt	i
CCn1c(SCC(=O)NC2=NCCS2)nnc1C(C)NC(=O)c1ccccc1Br (configuration not stated)	1.6	i
COC(=O)CCC(=O)NC(=S)Nc1ccc(S(=O)(=O)Nc2cc(OC)nc(OC)n2)cc1	-6.4	-6.4*
CC(C)(C)n1nnnc1C(c1cccs1)N(Cc1cccnc1)Cc1ccccc1Cl (configuration not stated)	-6.2	-6.2*
COc1ccccc1C1(O)CCN(CC(=O)Nc2nc(-c3ccccc3)cs2)CC1	nt	i
CCCN(CCC)C(C(=O)Nc1cccc(OC)c1)c1ccccc1 (configuration not stated)	-5.9	-5.9*
CC(NC(=O)/C=C/c1ccc(Br)cc1)c1ccccc1 (configuration not stated)	4.2	i
CC(C)(C)n1nnnc1C(c1cccs1)N(Cc1ccccc1)Cc1cccnc1 (configuration not stated)	nt	i
C=CCn1c(O)c(N=NC(=S)Nc2cccc(OC)c2)c2ccccc21	12*	i
Cc1ccc(N2C(=O)CC(N3CCN(c4ccccn4)CC3)C2=O)cc1 (configuration not stated)	nt	i
CC1=C(C(=O)Nc2cccc(F)c2)C(c2ccsc2)C2=C(CC(C)(C)CC2=O)N1 (configuration not stated)	nt	i
CCc1noc(C)c1C(=O)N1CCCSC1=Nc1ccccc1C(C)C	-5.7	-5.7*

Screening results as filed in PubChem BioAssay.
